Experimental data: PubChem BioAssay (NCATS)
Results filed as inconclusive are left out. The source made the active and inactive calls. Calls come from the whole dose curve; as a rule, active = well fitted curve in the direction sought with a large enough effect; inconclusive = small, poorly fitted or top-dose-only effect, or another doubt; inactive = no such curve, though single readings can be large; an effect the other way counts as inactive or inconclusive.

Legend:
[1] = P-glycoprotein substrates identified in KB-3-1 adenocarcinoma cell line, qHTS therapeutic library screen (AID 1346986); note: nearly all actives have a fitted effect of over 60% in size
Outline: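 Using luminescence to quantify ATP, parental and P-gp-overexpressing KB cells were compared after 72 h compound titration. KB-8-5-11 was also run with the P-gp inhibitor tariquidar.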

[2] = test system: Zika virus NS2B-NS3 protease (unlinked complex); assay: Primary screen GU Rhodamine qHTS for Zika virus inhibitors: Unlinked NS2B-NS3 protease assay (AID 1347159); note: nearly all actives have a fitted effect of over 60% in size; note: potency is the fitted concentration of half-maximal effect; for activity change, negative = inhibition: % is set by controls: 0 for no effect and ±100 for the full control effect
Outline: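 In dose–response format, inhibition of unlinked protease (25 nM) was measured with 1.5 microM bis-peptide Rhodamine110 substrate. Aprotinin served as the intraplate control.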

[3] = Primary qHTS for inhibitors of nuclear receptor binding SET domain protein 2 (NSD2) in an RCH-ACV wild type WT cells (2C) (AID 1645877); note: nearly all actives have a fitted effect of over 70% in size; note: potency is the fitted concentration of half-maximal effect
[4] = Primary fluorescence-based thiol-reactive (MSTI) qHTS assay for identification of artifact compounds. (AID 1845221); note: nearly all actives have a fitted effect of over 65% in size; note: potency is the fitted concentration of half-maximal effect;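 for activity change, negative = thiol reactive: thiol-reactive compounds lower the probe fluorescence signal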
Outline: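 Probe: MSTI 4 uM, PBS pH 7.4, 2% DMSO. Incubation 1 h, RT, light-protected. Readout fluorescence 525/598 nm.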

[5] = test system: KB-3-1; assay: Cytotoxic Profiling of Annotated Libraries Using Quantitative High-Throughput Screening (AID 1296008); settings: Five cell lines viability, CellTiter-Glo ATP luminescence, 48-72 h; max response: hits give low values; note: nearly all actives have a fitted effect of over 60% in size; note: potency is the fitted concentration of half-maximal effect
Outline: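 Compounds were pin-transferred onto cells and incubated 48 or 72 hr at 37 degree Celsius, 95% humidity. CellTiter-Glo was added, plates sat 10 min at room temperature, then ATP-coupled luminescence was imaged as the viability read-out.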

[6] = test system: CAOV3; assay: Primary qHTS to identify gynecologic anti-cancer compounds using libraries of approved drugs and bioactive compounds (AID 1345084); settings: Gynecologic cancer cell panel viability, ATPlite luminescence, 48 h; series mostly up to 57.5 µM; note: nearly all actives have a fitted effect of over 55% in size; note: potency is the fitted concentration of half-maximal effect; for activity change, negative = cytotoxicity: % is set by controls: 0 for no effect and ±100 for the full control effect
Outline: (§1)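 Cell viability after 48 h drug treatment, ATPlite luminescence readout; five doses.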

[7] = test system: JEG-3; assay: as above; settings: Gynecologic cancer cell panel viability, ATPlite luminescence, 48 h; series mostly up to 57.5 µM
Outline: as §1

[8] = biological target: Glutathione peroxidase 1 (Homo sapiens) (UniProt P07203); assay: Primary qHTS Assay for Inhibitors of Recombinant Selenoprotein Glutathione Peroxidase 1 (GPX1) (AID 1845191); note: nearly all actives have a fitted effect of over 65% in size; for activity, negative = inhibition: % is set by controls: 0 for no effect and ±100 for the full control effect
Glutathione peroxidase 1 (Homo sapiens), sequence (P07203 whole entry, looked up): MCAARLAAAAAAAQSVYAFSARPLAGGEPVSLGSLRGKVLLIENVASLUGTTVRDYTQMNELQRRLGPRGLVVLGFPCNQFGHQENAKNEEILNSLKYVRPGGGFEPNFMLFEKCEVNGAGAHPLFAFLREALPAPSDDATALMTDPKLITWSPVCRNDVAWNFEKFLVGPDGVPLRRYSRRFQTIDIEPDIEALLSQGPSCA
Outline: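 GPX1 10 nM, GR 100 nM, GSH 1 mM, NADPH 0.5 mM, CHP 0.5 mM (final). 30-min cpd preincubation, RT. Ex340/Em450 read t=0, t=15 min.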

[9] = test system: HeLa; assay: Primary qHTS to identify gynecologic anti-cancer compounds using libraries of approved drugs and bioactive compounds (AID 1345084); settings: Gynecologic cancer cell panel viability, ATPlite luminescence, 48 h; series mostly up to 57.5 µM; note: nearly all actives have a fitted effect of over 55% in size; note: potency is the fitted concentration of half-maximal effect; for activity change, negative = cytotoxicity: % is set by controls: 0 for no effect and ±100 for the full control effect
Outline: as §1

[10] = test system: SKOV3; assay: as above; settings: Gynecologic cancer cell panel viability, ATPlite luminescence, 48 h; series mostly up to 57.5 µM
Outline: as §1

[11] = test system: HACAT; assay: qHTS assay to identify novel small-molecules to repurpose for Merkel cell carcinoma treatment (AID 1296009); settings: MCC and control cell lines, CellTiter-Glo viability, 72 h; at 44.8 µM (top of the series) unless noted; note: nearly all actives have a fitted effect of over 60% in size
Outline: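 Luminescence from CellTiter-Glo, read 10 min after addition at room temperature, reported viability following a 72 hr, 37 degree celsius treatment with NPC or MIPE compounds in titration; values normalized to plate controls.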

C[N@@+]1(CC2CC2)CC[C@]23c4c5ccc(O)c4O[C@H]2C(=O)CC[C@@]3(O)[C@H]1C5
inactive: Potency [1] | Potency [2] | Potency [3] | Potency [4] | outcome [5] | Potency [6] | Potency [7]

CC(C)(C)[C@]1(O)C[C@@H]2OC(=O)C[C@@]23C(=O)O[C@@H]2OC(=O)[C@@H](O)[C@]213
inactive: Potency [2] | Potency [3] | Potency [8] | Potency [4] | max response [5] -3.84% | Potency [9] | Potency [7] | Potency [10]

CCC(C)/C=C(C)/C=C/C1=CC2=C(Cl)C(=O)C(C)(OC(C)=O)C(=O)C2=CO1 (stereo unspecified)
active: Potency [4] 1310 nM
inactive: Potency [8] | max response [5] -15.5% | Potency [6] | Potency [9] | Potency [7] | Potency [10]

CNC(=O)c1cc(C#N)cc(C)c1NC(=O)c1cc(Br)nn1-c1ncccc1Cl
inactive: Potency [8] | max response [5] -25.7% | Potency [6] | Potency [9] | Potency [7] | Potency [10]

CC(=O)OC[C@]12C[C@H](OC(=O)CC(C)C)C(C)=C[C@H]1O[C@@H]1[C@H](O)[C@@H](O)[C@@]2(C)[C@]12CO2
active: Potency [3] 17.8 nM | Potency [5] 39.9 nM | Potency [9] 158 nM | Potency [7] 1580 nM
inactive: Potency [8] | Potency [4]

CC(=O)O[C@@H]1[C@@H](O)[C@H]2O[C@@H]3C=C(C)[C@@H](O)C[C@]3(CO)[C@]1(C)[C@]21CO1
active: Potency [3] 358 nM | Potency [5] 805 nM | Potency [9] 2510 nM | Potency [10] 1260 nM
inactive: Potency [2] | Potency [8]

C=C1[C@@H](C)[C@H]2[C@H](Cc3ccccc3)NC(=O)[C@]23OC(=O)/C=C/C(=O)CCC[C@@H](C)C/C=C/[C@H]3[C@@H]1O
active: Potency [3] 459 nM | Potency [5] 5800 nM | Potency [6] 12600 nM | Potency [10] 25100 nM
inactive: Potency [8] | Potency [7]

COc1ccc2c3c([nH]c2c1)C(C=C(C)C)N1C(=O)C2CCCN2C(=O)C1C3 (stereo unspecified)
inactive: Potency [1] | Potency [2] | Potency [8] | outcome [5] | Potency [6] | Potency [9] | Potency [7]

CC[C@H](C)[C@H](NC(=O)[C@H]1CCCCN1C)C(=O)N(COC(=O)CC(C)C)[C@H](C[C@@H](OC(C)=O)c1nc(C(=O)N[C@@H](Cc2ccc(O)cc2)C[C@H](C)C(=O)O)cs1)C(C)C
inactive: activity change, negative = inhibition [2] 9.2% [at 2.28 µM] | activity, negative = inhibition [8] -5.19% [at 1.09 µM] | activity change, negative = thiol reactive [4] 28.3% [at 1.02 µM] | activity change, negative = cytotoxicity [6] -2.04% [at 1.28 µM]
active: Potency [3] 0.3 nM | Potency [5] 0.8 nM

C[C@H]1O[C@@H](n2cnc3c(N)ncnc32)C[C@@H]1O
inactive: Potency [1] | Potency [2] | Potency [4] | outcome [5] | Potency [7] | Potency [10]

CC1=CC(=O)[C@@H](O)[C@]2(C)C3[C@@H](O)[C@@H]4OC(=O)[C@@H]([C@H]4C)[C@]3(C)C(=O)C[C@@H]12 (stereo partly specified)
active: Potency [5] 4530 nM
inactive: Potency [2] | Potency [8] | Potency [4] | Potency [6] | Potency [9] | Potency [7]

C[C@@H]1[C@H](O)[C@@H](C)/C=C/C=C/CC/C=C/C=C/C=C/C=C/[C@H](O[C@H]2O[C@@H](C)[C@H](O)[C@@H](N)[C@H]2O)C[C@@H]2O[C@](O)(C[C@@H](O)[C@H](O)CC[C@@H](O)C[C@@H](O)C[C@@H](O)CC(=O)O[C@H]1C)C[C@H](O)[C@H]2C(=O)O
active: Potency [2] 8910 nM
inactive: Potency [1] | Potency [8] | Potency [4] | outcome [5] | outcome [11] inactive [at 17.4 µM] | Potency [6] | Potency [9] | Potency [7]

C[C@]12CC[C@H](O)C[C@H]1CC[C@@H]1[C@@H]2[C@H](O)C(=O)[C@]2(C)[C@@H](c3ccc(=O)oc3)CC[C@]12O
active: Potency [5] 46.1 nM
inactive: Potency [2] | Potency [8]

N#Cc1ccc([C@H]2CCCC[C@H]2O)cc1C(F)(F)F
inactive: Potency [2] | Potency [4] | max response [5] -5.63% | Potency [6] | Potency [9] | Potency [7]

C[C@H]1O[C@@H](O[C@H]2CC[C@]3(C=O)C4CC[C@]5(C)[C@@H](C6=CC(=O)OC6)CC[C@]5(O)[C@@H]4CC[C@]3(O)C2)C[C@@H](O)[C@@H]1O (stereo partly specified)
inactive: Potency [2] | Potency [4]
active: Potency [3] 31.7 nM | Potency [5] 89.3 nM | Potency [6] 112 nM | Potency [9] 126 nM | Potency [10] 112 nM

CC1=C[C@H]2O[C@@H]3[C@H](O)[C@@H](O)[C@](C)([C@@]2(CO)C[C@@H]1O)[C@]31CO1
active: Potency [3] 515 nM | Potency [5] 1460 nM | Potency [6] 11200 nM | Potency [9] 12600 nM
inactive: Potency [2] | Potency [8] | Potency [4]

Nc1ncnc2c1ncn2[C@@H]1O[C@@H]2COP(O)(=S)O[C@H]2[C@H]1O (stereo partly specified)
inactive: activity change, negative = inhibition [2] 2.11% [at 19.1 µM] | outcome [3] inactive [at 9.23 µM] | outcome [8] inactive [at 9.52 µM] | max response [5] -0.196% | activity change, negative = cytotoxicity [6] 2.86% [at 11.6 µM] | activity change, negative = cytotoxicity [9] 5.24% [at 11.6 µM] | activity change, negative = cytotoxicity [7] 6.35% [at 11.6 µM] | activity change, negative = cytotoxicity [10] 33.4% [at 11.6 µM]

CN1CCc2cc3c(cc2[C@H]1[C@@H]1OC(=O)c2c1ccc1c2OCO1)OCO3
inactive: Potency [1] | Potency [2] | Potency [3] | Potency [8] | Potency [4] | outcome [11] | Potency [6] | Potency [7] | Potency [10]
